Consider 100 compounds from PubChem BioAssay AID651965 (National Center for Advancing Translational Sciences (NCATS), 2013).

About 6,400 (1.9%) of roughly 340,000 compounds were called active. Where a call stands in place of a potency, no number is given. Roughly 4% stayed inconclusive and do not appear here. The call rests on the fitted dose curve; in most records, active means well fitted falling curve with a large enough effect; inconclusive means small, poorly fitted or top-dose-only effect; inactive means no such curve, though single readings can be large or run the other way. Many of the other results were omitted from the sample, so actives are more common in it than they were.
Potency means the concentration at half of the fitted maximal effect.

Sequence of ATP-dependent Clp protease proteolytic subunit (Bacillus subtilis (strain 168)) (P80244 whole entry, looked up): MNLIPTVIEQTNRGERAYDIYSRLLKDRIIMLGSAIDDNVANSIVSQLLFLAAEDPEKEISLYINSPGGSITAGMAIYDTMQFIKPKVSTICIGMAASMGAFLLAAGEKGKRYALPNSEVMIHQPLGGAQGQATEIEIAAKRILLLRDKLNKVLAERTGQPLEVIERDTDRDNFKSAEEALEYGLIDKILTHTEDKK

The assay has as its target ATP-dependent Clp protease proteolytic subunit (Bacillus subtilis (strain 168)) (UniProt P80244). The experiment in a line: qHTS Assay for Activators of ClpP. Further: the source files actives as falling curves though it sought activators and does not explain the sign; nearly all actives have a fitted effect of over 65% in size. The conditions noted are these: purified B. subtilis ClpP, FRET peptide cleavage, 20 min; series mostly up to 57.5 µM. The procedure, abridged: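 ClpP 10 microg/mL final, pH 8 Tris/KCl buffer with BSA, glycerol, Tween-20; compound pinned in; FRET-FV substrate; RT 20 min; Ex320/Em430; ΔFRET vs ADEP 5.8 microM, DMSO, no enzyme.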
In general terms: In qHTS, concentration-response curves come from the screen itself.
Regarding `CC1(Oc2cccc(F)c2)CCN(Cc2ccccc2OC(F)F)C1` (stereo not given), the Potency entry was “inactive”. The same measure for `COc1ccc2sc(-c3ccccc3OC)c(-c3ccc(OCCN4CCCC4)cc3)c2c1`: “inactive”; for `Cc1ccc(-c2cnc(C(O)c3cccc(C)c3C)[nH]2)cc1` (stereo not given): “inactive”.

In the case of `COc1ccc(S(=O)(=O)N2CCOCC2)cc1NC(=O)CC1CC2CCC1C2` (stereo not given), the Potency result was “inactive”.

For the compound `O=C(NCCCO)c1nn(-c2ccc(Cl)cc2)nc1CO`, the Potency is 14.1 µM (active).

In the case of `CN(CC(=O)O)C(=O)c1ccccc1`, the Potency result is “inactive”.

As to `O=C(NCc1ccc(F)cc1)c1ccc2nc(N3CCCCC3)sc2c1`, the Potency is 35.5 µM (active). As for `Nc1nc2cc(Cl)ccc2n1N`, the entry is “inactive”; as for `COc1cncc(-c2cnc3sc(NCCc4ccccn4)nn23)c1`, “inactive”. As for `Cc1ccc(OCC(=O)Nc2ccc(Cl)c(-c3nc4ccccc4[nH]3)c2)cc1C`, the entry is “inactive”. As for `COc1ccc(CCNC(=O)c2cc3cccc4c3n2CC(C)S4)c(OC)c1OC` (stereo not given), the figure is 31.6 µM (active); as for `CC1(C)OC(=O)C2=C(C[C@@H](C3CCCC3)O[C@@H]2c2ccc(Cl)cc2)O1`, “inactive”; as for `OCCNc1ncnc2oc(-c3ccco3)c(-c3ccco3)c12`, “inactive”.

As for `c1ccc(-c2cc(-c3ccccc3)[nH]n2)cc1`, the Potency result is “inactive”. For `COc1ccc(C(=O)N2CCCCC2c2cc(C(=O)Nc3ccccc3)no2)cc1` (stereo not given), the Potency entry is “inactive”. As for `CCOC(=O)[C@]12CCCC=C1N(CCC1=CCCCC1)C(=O)[C@H](CC(=O)N1CCOCC1)C2`, the entry is “inactive”. As for `O=C1NC[C@H](CCCCN2C[C@H](Cc3ccc(O)cc3)N(CC3CCCCC3)C(=O)C2=O)N(CCc2ccccc2)C1=O`, the Potency entry is “inactive”. As for `Cc1cccc(N2CCN(C(=O)c3cnn4c(C(F)F)cc(-c5ccccc5)nc34)CC2)c1C`, the entry is “inactive”; as for `COc1ccc(Cl)cc1NC(=O)CNc1ccccc1F`, “inactive”.

As for `COc1cc(/C=C/C(=O)O)cc(S(=O)(=O)Nc2ccccc2SC)c1OC`, the Potency result is “inactive”.

Turning to `CCCCn1c(N)c(N(CCC(C)C)C(=O)c2ccc([N+](=O)[O-])o2)c(=O)[nH]c1=O`, the Potency was 3.16 µM (active). The same measure for `CCCCC[C@H](C)N1C[C@@H](COCc2ccccc2)Oc2cc(N3CC[C@@H](N(C)C)C3)ccc2S1(=O)=O`: “inactive”; for `COc1ccc(-c2cc3ccc(OCc4nn[nH]n4)cc3oc2=O)cc1`: “inactive”. `CCC(C)Nc1oc(-c2ccc(COc3ccc(Cl)cc3)o2)nc1C#N` (stereo not given): the Potency was 28.2 µM (active). With `Cc1ccc(C2=C/C(=C\c3cccnc3)C(=O)O2)cc1`, the Potency result is “inactive”. As for `CC1(C)Cc2cccc(OCC(=O)NCc3ccccc3)c2O1`, the entry is “inactive”; as for `O=S1(=O)CC(N2CCN(Cc3ccccc3F)CC2)CN1Cc1cn(Cc2ccccc2)nn1` (stereo not given), “inactive”.

Regarding `Cc1c(NC(=O)C(C)(C)C)cccc1-c1nc2ccccc2s1`, the Potency result is “inactive”.

For the compound `COc1ccc(NC(=O)C2Cc3c(-c4cccc(NC(C)=O)c4)ccnc3O2)cc1OC` (stereo not given), the Potency result was “inactive”. For `CCC(C)CN1C(=O)CN(S(C)(=O)=O)CC1(C)C(=O)Nc1ccc2c(c1)OCCO2` (stereo not given), the Potency result is “inactive”.

Consider `Cc1cc(=O)oc2ccc(OCC(=O)O)cc12`, for which the Potency was 31.6 µM (active). On to `COC(=O)Cn1c2ccc(C)cc2c2nc(C)sc21`, for which the Potency result was “inactive”. As for `O=C(c1cc(-c2ccco2)nc2ccccc12)N(Cc1nnc(-c2ccc(Cl)cc2)o1)C1CC1`, the Potency is 28.2 µM (active).

Consider `Cc1ccc2nc(-c3ccccc3)c(CC3CCCCC3)n2c1`, for which the Potency result is “inactive”. As to `O=C(NCc1cccnc1)c1cn(-c2ccccc2)nc1-c1cccs1`, the Potency result is “inactive”. The same measure for `O=C(Nc1ccc2nc(SCC(=O)N3CCCc4ccccc43)sc2c1)c1ccc(F)cc1`: 28.2 µM (active); for `CCOC(=O)N1CCN(C(=O)C(=O)Nc2sc3c(c2C#N)CC(C)(C)OC3)CC1`: “inactive”.

With `CC(=O)N1CCN(c2ccc(NCc3ccc(C(C)C)cc3)cc2)CC1`, the Potency entry was “inactive”. With `Cc1cccc(NC(=O)COC(=O)c2ccccc2OCc2cccc(Br)c2)c1`, the Potency result was “inactive”. As for `CC(=O)c1ccc(-c2cnc3c(NC=O)cc(-c4cccc(NS(C)(=O)=O)c4)cn23)cc1`, the entry is “inactive”; as for `CCc1nc(Nc2ccc3nccnc3c2)c2oc3ccccc3c2n1`, 28.2 µM (active). As for `Cc1cccc(-n2c(N)c(C(=O)N3CCN(C)CC3)sc2=S)c1`, the Potency is 17.8 µM (active). Consider `Cc1cccc(C)c1NC(=O)CN1CCN(c2ccc(F)cc2)CC1`, for which the Potency entry is “inactive”. As to `CCC(=O)Nc1ccc2nc(SCC(=O)N3CCc4ccccc43)sc2c1`, the Potency result was “inactive”. The same measure for `CCCCSc1[nH]c(=O)c(C(=O)OCC)cc1C#N`: 31.6 µM (active); for `COc1cc([N+](=O)[O-])ccc1NC(=O)CN1CCCC1`: “inactive”; for `CCOC(=O)c1c(-c2ccc(OC)cc2)oc2ccc(OCc3ccc(C(=O)OC)cc3)cc12`: “inactive”.

For `COc1ccc(Br)c(Cn2c(C)c(C(=O)NCc3cccs3)sc2=O)c1`, the Potency entry was “inactive”. As for `CCOC(=O)C(=Cc1ccccc1)C(=O)c1ccccc1`, the entry is “inactive”. For `CCOC(=O)C1(C(F)(F)F)N=C(N(C)C)OC(N(C)C)=N1`, the Potency is 15.8 µM (active).

In the case of `Cc1cccc(C)c1-n1nnnc1C1(C)CCC(=O)N1CCOc1ccccc1` (stereo not given), the Potency result was “inactive”. In the case of `COc1cccc(C(=O)Nc2ccc3oc(-c4ccc5ccccc5c4)nc3c2)c1`, the Potency entry is “inactive”. The same measure for `CC1(c2ccccc2)CC(C)(C)N(C(=O)c2cc([N+](=O)[O-])cc([N+](=O)[O-])c2)c2ccccc21` (stereo not given): “inactive”; for `CC(c1ccco1)N(C(=O)c1ccc(S(=O)(=O)N2CCCCC2)cc1)c1ccccn1` (stereo not given): “inactive”; for `COc1cccc(-c2ccc(C#N)c(SCC(=O)NCCc3ccc(Cl)cc3)n2)c1`: 35.5 µM (active). As for `Cc1ccc(-c2nc3c(C)cc(Br)cn3c2Cc2ccccc2)cc1`, the entry is “inactive”.

Take `CN(C)CCNC(=O)c1ccc(-c2cn3c(-c4ccc(Oc5ccccc5)cc4)cnc3cn2)cc1`: the Potency entry is “inactive”. With `COc1ccc(C(=O)NCC2CCCO2)cc1S(=O)(=O)NCc1ccc(Cl)cc1` (stereo not given), the Potency result is “inactive”.

Regarding `Cc1ccc(C2=N/C(=C\c3ccc(OS(=O)(=O)c4ccc(C)cc4)cc3)C(=O)O2)cc1`, the Potency entry was “inactive”. As to `COc1ccc(C2=Nc3ccccc3NC(=O)C2N(C(=O)c2cc3ccccc3[nH]2)c2ccccc2)cc1` (stereo not given), the Potency entry was “inactive”. The same measure for `CCn1c(=O)c(C(=O)NCc2ccc3c(c2)OCO3)c(O)c2ccccc21`: “inactive”.

Turning to `CN(C)CCCNC(=O)c1ccc2[nH]c3ccccc3c2c1`, the Potency was 12.6 µM (active).

Take `COc1ccc(C(=O)Nc2c(Cl)cc(Cl)cc2C(=O)N2CCC(C)CC2)cc1`: the Potency is 15.8 µM (active).

As to `COc1ccc(C2CC(c3cccs3)=NN2C(=O)COC(=O)c2cc3ccccc3cc2O)cc1OC` (stereo not given), the Potency result is “inactive”.

Consider `Cc1nccn1-c1ccc(NC(=O)[C@H]2O[C@@H](n3ccc(=O)[nH]c3=O)[C@H](O)[C@@H]2O)cc1`, for which the Potency entry is “inactive”. With `O=c1c2[nH]c3ccc(Cl)cc3c2ncn1Cc1ccccn1`, the Potency result was “inactive”. As for `CN(CC(=O)NCCc1ccccn1)S(=O)(=O)c1ccc(Cl)cc1`, the entry is “inactive”; as for `O=C(OCC(=O)N1CCN(C(=O)c2ccco2)CC1)c1ccc(Cl)c(Cl)c1`, “inactive”.

Consider `OC(c1ccccc1)(c1ccccc1)C1CCN(CCCOc2ccccc2)CC1`, for which the Potency result is “inactive”. The same measure for `COc1ccccc1CNc1nc(Nc2ccccc2Cl)c2sccc2n1`: “inactive”; for `CCN1C(=O)[C@H]2[C@@H](c3ccc(-c4ccc(F)cc4)cc3)N[C@@](Cc3ccccc3)(C(=O)OC)[C@H]2C1=O`: “inactive”. As for `O=[N+]([O-])c1cccc2ncccc12`, the entry is “inactive”. The same measure for `CCOc1ccc(-c2nnc(-c3ccco3)o2)cc1`: 8.91 µM (active); for `Cc1cc(-c2ccccc2)n2nc(-c3ccccc3)cc2n1`: “inactive”; for `COc1cc(C(O)c2nc(-c3cccc(C(=O)O)c3)cs2)ccc1F` (stereo not given): “inactive”. As to `CC(C)NC(=O)C1(C)CCCCN1Cc1cccc(C(F)(F)F)c1` (stereo not given), the Potency result was “inactive”. As for `O=C(COC(=O)c1ncc(Cl)c(Cl)c1Cl)NNC(=O)c1ccccc1`, the entry is “inactive”; as for `c1ccc(-c2ccc3c(c2)NC(C2Nc4cc(-c5ccccc5)ccc4O2)O3)cc1` (stereo not given), “inactive”; as for `CCc1ccc([C@@H]2CC(=O)[C@@H]3CN(S(=O)(=O)c4ccc(C)cc4)[C@H](c4ccc(Cl)cc4)C[C@@H]3N2S(=O)(=O)c2ccc(C)cc2)cc1`, “inactive”. On to `C#CC(C)(C)NC(=O)c1cnc(-c2ccccc2)nc1-c1ccccc1`, for which the Potency result is “inactive”. As for `Cc1ccccc1-c1csc(C(O)c2cccc(Cl)c2)n1` (stereo not given), the entry is “inactive”. As for `CCOC(=O)C1=CCC2C(=O)N(Cc3ccccc3)C(=O)C12` (stereo not given), the Potency entry is “inactive”. On to `COc1ccc2nc(SCc3ccccc3)nc(C)c2c1`, for which the Potency result was “inactive”. As for `COC(=O)Cc1ccc(NC(=S)NCc2ccccc2)cc1`, the entry is “inactive”; as for `CN(C)c1ccc(/C=C/c2sc3ccccc3[n+]2C)cc1`, “inactive”. For `CO[C@H]1O[C@@H]2O[C@@]3(C)CC[C@@H]4[C@@H](C)CC[C@@H]([C@H]1C)[C@@]24OO3`, the Potency result was “inactive”. Turning to `O=C(CSc1nnc(-c2ccoc2)o1)N1CCOCC1`, the Potency entry is “inactive”. For the compound `CN(C)CCCn1c(N)c(C#N)c2nc(C#N)c(C#N)nc21`, the Potency entry is “inactive”.

With `CCOC(=O)N1CCC(NC(=O)CCc2cn(C)c3ccccc23)CC1`, the Potency result was “inactive”.

Turning to `COc1ccc(C(C(=O)Nc2c(C)cccc2C)N2CCN(c3ccc(C)cc3)CC2)cc1` (stereo not given), the Potency result was “inactive”. The same measure for `Nc1[nH]c(C(=O)c2ccccc2)c(-c2ccncc2)c1C(=O)NCc1cccc2ccccc12`: “inactive”; for `NS(=O)(=O)c1ccc(NC(=O)COC(=O)c2c3c(nc4ccccc24)/C(=C\c2ccc4c(c2)OCO4)CCC3)cc1`: “inactive”; for `CCC(Oc1ccccc1)C(=O)NCc1cccnc1` (stereo not given): 35.5 µM (active). As for `COc1ccc(NC(=O)c2cc(-c3ccc(C)o3)nc3ccccc23)cc1`, the entry is “inactive”; as for `CCc1ccc(C2C(C(=O)Nc3ccccc3)=C(C)Nc3c(C(=O)Nc4ccc(C)cc4)cnn32)cc1` (stereo not given), 31.6 µM (active); as for `CC(=O)N1Cc2cc(C(=O)NCc3cccc(F)c3)nc(-c3cccc(C4=CCCC4)c3)c2[C@H]1CCO`, “inactive”. As for `COc1ccc(NC(=O)CCCOc2ccc(C(C)=O)cc2)cc1S(=O)(=O)N1CCCCC1`, the entry is “inactive”; as for `NNC(=O)C1CCCn2c1nc1sc3c(c1c2=O)CCCC3` (stereo not given), “inactive”.

As to `Cc1cc(=O)oc2cc(OC(C)C(=O)Nc3ccc(N4CCOCC4)cc3)ccc12` (stereo not given), the Potency entry is “inactive”. As for `Brc1cccc[n+]1Cc1cccc(C[n+]2ccccc2Br)c1`, the Potency entry was “inactive”.
